# Test results reported in the supplement of paper PMC12645437, “Orthogonal IMiD-Degron Pairs Induce Selective Protein Degradation in Cells” (ACS Chemical Biology, 2025).
# Whole data set: some 8,300 sequences, median “log2 fold change of degron read counts, EGFP-low vs EGFP+ sorted cells (limma voom), compound-induced degradation” near -1.1, cut for the highest 2% near 3.2. The sample holds the highest values, similar sequences and a random draw of the others, so the mix is not that of the screen.
# T1: CRBN, Q96SW2
# T1 chain: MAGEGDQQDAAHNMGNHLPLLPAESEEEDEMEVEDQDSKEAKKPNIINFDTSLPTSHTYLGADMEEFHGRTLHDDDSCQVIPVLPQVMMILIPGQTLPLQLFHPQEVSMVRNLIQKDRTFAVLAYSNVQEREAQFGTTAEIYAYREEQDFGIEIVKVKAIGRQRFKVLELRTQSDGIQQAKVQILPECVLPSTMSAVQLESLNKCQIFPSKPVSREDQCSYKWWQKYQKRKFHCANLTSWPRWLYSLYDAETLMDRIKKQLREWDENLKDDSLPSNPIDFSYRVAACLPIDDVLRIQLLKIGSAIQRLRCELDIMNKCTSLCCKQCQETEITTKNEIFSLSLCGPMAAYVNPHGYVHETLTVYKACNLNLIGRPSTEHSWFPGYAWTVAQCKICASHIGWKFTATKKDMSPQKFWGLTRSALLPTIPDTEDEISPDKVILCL
# Biological target: T1, CRBN, Q96SW2
# Test: log2 fold change of degron read counts, EGFP-low vs EGFP+ sorted cells (limma voom), compound-induced degradation; higher = more compound-induced degradation of the degron-EGFP fusion; degrons are variants of IKZF1/3 zinc finger 2; compound dose not given here
# Details: Jurkat, 18 h
# Procedure: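 Pooled library of 8380 IKZF3 ZF2 degron mutants (positions 146-167 varied within the IKZF3 130-189 degron; only the varied core is printed, flanks not printed) fused to EGFP with IRES-mCherry, lentivirally expressed in Jurkat cells. mCherry+ cells were treated with one IMiD compound for 18 h (dose not stated) and FACS-sorted into EGFP-low and EGFP+ populations. Degron sequences were counted by NGS, and log2FC (EGFP-low vs EGFP+) was estimated by limma voom over 3 biological replicates.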
# [1] = compound: compound 19 (5-tert-butyl-thalidomide)
# [2] = compound: compound 22 (5-morpholino-thalidomide)
# [3] = compound: compound 33 (diphenyl IMiD analogue)
# 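Note: pooled lentiviral library of zinc finger degron-EGFP fusions in mCherry-positive Jurkat cells, FACS-sorted after compound exposure, with degron abundance counted by next-generation sequencing.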
Sequence,log2 fold change of degron read counts [1],log2 fold change of degron read counts [2],log2 fold change of degron read counts [3],log2 fold change of degron read counts (compound: thalidomide)
"FNCPICGAEFTQKGNLLRHIKL [46F_47N_49P_50I_52G_53A_54E_55F_67L_, Q9UKT9]",1.92,0.348,0.475,0.897
"FECDICGARFTQKGNLLRHIKL [46F_47E_49D_50I_52G_53A_54R_55F_67L_, Q9UKT9]",-0.106,-1.6,-0.318,1.69
"FRCPICGHKFTQKGNLLRHIKL [46F_47R_49P_50I_52G_53H_54K_55F_67L_, Q9UKT9]",-2.46,-2.78,-1.61,-1.55
"FSCNQCGRMFTQKGNLLRHIKL [46F_47S_49N_50Q_52G_53R_54M_55F_67L_, Q9UKT9]",-2.45,-3.15,-2.32,-2.79
"FHCNQCGHKFTQKGNLLRHIKL [46F_47H_49N_50Q_52G_53H_54K_55F_67L_, Q9UKT9]",-2.56,-3.05,-2.84,-2.45
"FDCPICGRRFTQKGNLLRHIKL [46F_47D_49P_50I_52G_53R_54R_55F_67L_, Q9UKT9]",2.15,0.908,1.08,2.66
"LCCNQCGFHCTQKGNLLRHIKL [46L_47C_49N_50Q_52G_53F_54H_55C_67L_, Q9UKT9]",-2.15,-2.61,-1.7,-1.96
"FDCSVCGHPFTQKGNLLRHIKL [46F_47D_49S_50V_52G_53H_54P_55F_67L_, Q9UKT9]",-1.84,-2.36,-2.33,-1.9
"FKCDVCGAYFTQKGNLLRHIKL [46F_47K_49D_50V_52G_53A_54Y_55F_67L_, Q9UKT9]",-2.99,-3.36,-3.07,-2.83
"FECDVCGADFTQKGNLLRHIKL [46F_47E_49D_50V_52G_53A_54D_55F_67L_, Q9UKT9]",-3.21,-3.19,-1.99,-2.31
"FWCPICGRPFTQKGNLLRHIKL [46F_47W_49P_50I_52G_53R_54P_55F_67L_, Q9UKT9]",2.01,0.778,1.24,-0.187
"FWCPQCGAKFTQKGNLLRHIKL [46F_47W_49P_50Q_52G_53A_54K_55F_67L_, Q9UKT9]",1.29,2.33,-0.101,-0.258
"FVCEICGAQFTQKGNLLRHIKL [46F_47V_49E_50I_52G_53A_54Q_55F_67L_, Q9UKT9]",0.913,2.56,2.86,3.22
"FKCEICGAQFTQKGNLLRHIKL [46F_47K_49E_50I_52G_53A_54Q_55F_67L_, Q9UKT9]",0.105,-2.17,-1.89,-0.0845
"FNCEICGAQFTQKGNLLRHIKL [46F_47N_49E_50I_52G_53A_54Q_55F_67L_, Q9UKT9]",2.88,1.44,0.527,0.564
"FACEICGAQFTQKGNLLRHIKL [46F_47A_49E_50I_52G_53A_54Q_55F_67L_, Q9UKT9]",3.66,2.38,1.15,1.07
"FCCEICGAQFTQKGNLLRHIKL [46F_47C_49E_50I_52G_53A_54Q_55F_67L_, Q9UKT9]",3.18,2.58,2.74,2.27
"FGCEICGAQFTQKGNLLRHIKL [46F_47G_49E_50I_52G_53A_54Q_55F_67L_, Q9UKT9]",3.48,2.64,1.18,1.14
"FTCDQCGASFTQKGNLLRHIKL [46F_47T_49D_50Q_52G_53A_54S_55F_67L_, Q9UKT9]",-1.41,-1.1,-0.521,-1.39
"FRCEICGRAFTQKGNLLRHIKL [46F_47R_49E_50I_52G_53R_54A_55F_67L_, Q9UKT9]",-1.67,-1.99,0.837,0.0765
"LWCNQCGFLCTQKGNLLRHIKL [46L_47W_49N_50Q_52G_53F_54L_55C_67L_, Q9UKT9]",-0.0173,-0.578,-0.261,-0.106
"LACEICGFACTQKGNLLRHIKL [46L_47A_49E_50I_52G_53F_54A_55C_67L_, Q9UKT9]",3.1,2.3,0.347,0.922
"LWCEICGFACTQKGNLLRHIKL [46L_47W_49E_50I_52G_53F_54A_55C_67L_, Q9UKT9]",2.64,3.24,2.31,1.06
"LCCEICGFACTQKGNLLRHIKL [46L_47C_49E_50I_52G_53F_54A_55C_67L_, Q9UKT9]",1.77,1.67,1,1.51
"LECEICGFACTQKGNLLRHIKL [46L_47E_49E_50I_52G_53F_54A_55C_67L_, Q9UKT9]",0.666,-1.22,0.464,1.55
"LICEICGFACTQKGNLLRHIKL [46L_47I_49E_50I_52G_53F_54A_55C_67L_, Q9UKT9]",0.692,2.24,1.68,2.74
"LSCEICGFACTQKGNLLRHIKL [46L_47S_49E_50I_52G_53F_54A_55C_67L_, Q9UKT9]",2.2,2.05,0.991,1.15
"LQCEICGFACTQKGNLLRHIKL [46L_47Q_49E_50I_52G_53F_54A_55C_67L_, Q9UKT9]",2.27,1.95,1.57,3.4
"LYCEICGFACTQKGNLLRHIKL [46L_47Y_49E_50I_52G_53F_54A_55C_67L_, Q9UKT9]",3.17,3.5,2.65,1.71
"LGCEICGFACTQKGNLLRHIKL [46L_47G_49E_50I_52G_53F_54A_55C_67L_, Q9UKT9]",0.464,-0.188,-0.784,-0.556
